The text below walks through data of PubChem BioAssay (NCATS).

Results filed as inconclusive are left out. Unmarked numbers belong to inactive results. Calls of active or inactive are those of the source. Calls come from the whole dose curve; as a rule, active = well fitted inhibition curve with a large enough effect; inconclusive = small, poorly fitted or top-dose-only effect; inactive = no such curve, though single readings can be large or run the other way.

Usually viability stands for a read-out of living cells in per cent, often relative to untreated cells.
Potency is the fitted concentration of half-maximal effect.

A short description of this assay: BET inhibitor-based combinations targeting novel dependencies in MECOM-rearranged (r) AML: SET-2 cell line (AID 2202231). Note: nearly all actives have a fitted effect of over 35% in size. The following applies: SET-2 AML cells viability, CellTiter-Glo luminescence, 48 h; viability: active compounds read low, series mostly up to about 46 µM. The text has this:
Ecotropic viral insertion site 1 (EVI1) is located on chromosome 3q26.2 as part of the MECOM (MDS and EVI1 complex) locus. Under normal hematopoiesis, EVI1 is a regulator of hematopoietic stem cell maintenance and self-renewal and EVI1 levels decrease as the cells differentiate. In approximately 5-10% of de novo acute myeloid leukemia (AML) EVI1 is aberrantly expressed, including Chromosomal inv(3)(q21;q26.2) or t(3;3)(q21;q26.2) alterations (MECOM-r) that account for about 50% of AML with EVI1 overexpression 31. AMLs with high levels of EVI1 have a poor prognosis and an overall survival time averaging between 10-14 months. EVI1 overexpression confers resistance in leukemia cells, highlighting the need to develop new targeted therapies for EVI1 overexpressing AMLs.
Here, we performed an unbiased chemical drug screening by evaluating the single agent activity of a collection of 2,480 oncology-focused, approved and investigational drugs (NCATS Mechanism Interrogation Plates, MIPE v5.0) against a panel of seven AML cell lines. These included four MECOM-r cell-lines (AML-191, AML-194, UCSD-AML1 and HNT-34) and three non-MECOM-r AMLs (MV4-11, OCI-AML3 and SET-2). Exploiting the mechanistic redundancy built in the library, we identified target-level sensitivities in MECOM-r AML cells and relative activity as compared to other AML subtypes.
A collection of 2480 mechanistically annotated dugs (MIPE v5.0) was used to screen four 3q26.2 rearranged AML cell lines and three non-3q26.2 rearranged AML cell lines. This library purposely exploits redundancy by including multiple inhibitors of key onco-targets, while simultaneously encompassing mechanistic diversity, targeting more than 800 distinct mechanisms of action. Briefly, cells were seeded in 5 uL of growth media using a Multidrop Combi dispenser into 1536 well white polystyrene tissue culture treated plates (Corning) at a density of 500cells/well. For each cell-line, for each of the 2480 drugs in MIPE v5.0 library, an 11-point dose curve was generated via a 1536 pin-tool. Plates were incubated for 48 hr at standard incubator conditions, covered by a stainless steel gasketed lid to prevent evaporation. Cell viability was determined by luminescence based, Cell Titer Glo assay (Promega). In detail, 3 uL of Cell Titer Glo were added to each well and plates were incubated at room temperature for 15 min with a stainless-steel lid in place. Luminescence readings were taken using a Viewlux (PerkinElmer) with a 2 s exposure time per plate. Compound dose-response curves were normalized to DMSO and empty well controls on each plate. Quantitative drug activity data from dose-response curves was determined utilizing area Under the Curve (AUC) and Z-transformed AUC (Z-AUC, a mean-centering transformation applied to each individual cell-line screened).
As to `Cc1nc(C(=O)NCC(=O)O)c(O)c2ccc(Oc3ccccc3)cc12`, the viability was 96.3%.

Take `CC(C)C[C@H](NC(=O)[C@@H](O)[C@H](N)Cc1ccccc1)C(=O)O`: the viability was 104%.

For the compound `C1CCC(C(CC2CCCCN2)C2CCCCC2)CC1` (stereo not given), the Potency was 11.8 µM (active).

In the case of `COC(=O)N1CC2(CC2)C[C@H](C(=O)NO)[C@H]1C(=O)N1CCN(c2ccccc2)CC1`, the viability is 112%.

With `CN[C@H](CC(C)C)C(=O)N[C@H]1C(=O)N[C@@H](CC(N)=O)C(=O)N[C@H]2C(=O)N[C@H]3C(=O)N[C@H](C(=O)N[C@H](C(=O)O)c4cc(O)cc(O)c4-c4cc3ccc4O)[C@H](O)c3ccc(c(Cl)c3)Oc3cc2cc(c3O[C@@H]2O[C@H](CO)[C@@H](O)[C@H](O)[C@H]2O[C@H]2C[C@](C)(N)[C@H](O)[C@H](C)O2)Oc2ccc(cc2Cl)[C@H]1O`, the viability is 117%.

Regarding `CC(C)N(CCCNC(=O)Nc1ccc(C(C)(C)C)cc1)C[C@H]1O[C@@H](n2ccc3c(N)ncnc32)[C@H](O)[C@@H]1O`, the viability is 93.2%.

`O=C1[C@H](Cc2ccc(O)cc2)N2C(=O)CCN(C(=O)NCc3ccccc3)[C@H]2CN1Cc1cccc2ccccc12`: the Potency is 11.8 µM (active).

In the case of `O=[N+]([O-])c1cncn1CCN1CCOCC1`, the viability was 112%.

`Cc1c(C(=O)N2CCOc3ccc(-c4ccc(N)nc4)cc3C2)ccc(S(C)(=O)=O)c1F`: the Potency is 13.2 µM (active).

For the compound `CC(C)c1noc(N2CCC(COc3ccc(-c4ccc(S(C)(=O)=O)cc4)nc3)CC2)n1`, the Potency is 11.8 µM (active).

As for `CC(C)c1ccc2oc3nc(N)c(C(=O)O)cc3c(=O)c2c1`, the viability is 106%.

Turning to `CC(=O)SC[C@@H](C)C(=O)N1CCC[C@H]1C(=O)N[C@@H](Cc1ccccc1)C(=O)O`, the viability is 115%.

On to `COc1cc(C(=O)NC2CCN(C)CC2)ccc1Nc1ncc2c(n1)N(C1CCCC1)CCC(=O)N2C(C)C`, for which the Potency is 23.5 µM (active).

With `C[C@@]1(c2cc(-c3cncnc3)c(F)cc2F)CCSC(N)=N1`, the viability was 111%.

As to `CC1CCC(n2c3cnccc3c3cnc(Nc4ccc5c(n4)CCN(C(=O)CO)C5)nc32)CC1` (stereo not given), the viability is 105%.

In the case of `COc1ccc(-n2nc(C(N)=O)c3c2C(=O)N(c2ccc(N4CCCCC4=O)cc2)CC3)cc1`, the viability is 101%.

On to `Cc1nn(C)c(COc2ccc(N3CCN(S(=O)(=O)N(C)C)CC3)cc2)c1-c1cccc2c(CCCOc3cccc4ccccc34)c(C(=O)O)n(CCN3CCOCC3)c12`, for which the viability was 112%.

In the case of `O=C(O)c1ccc(-c2c[nH]c3ncc(-c4ccccc4)cc23)cc1C1CCCC1`, the viability is 89.8%.

With `CN1CCC(=C2c3ccccc3C=Cc3ccccc32)CC1`, the Potency is 13.2 µM (active).

Take `CC1(C)CC(=O)c2c(C(F)(F)F)nn(-c3ccc(C(N)=O)c(NC4CCC(OC(=O)CN)CC4)c3)c2C1` (stereo not given): the Potency is 0.263 µM (active).

With `CC(C)(N)C(=O)N[C@H](COCc1ccccc1)C(=O)N1CCC2(CC1)CN(S(C)(=O)=O)c1ccccc12`, the viability was 104%.

In the case of `Cc1ccc(C(C)(O)c2nc3ccccc3s2)c(C)c1` (stereo not given), the Potency was 13.2 µM (active).

Turning to `CCCc1nc(C(C)(C)O)c(C(=O)O)n1Cc1ccc(-c2ccccc2-c2nn[nH]n2)cc1`, the viability is 116%.

With `O=Nc1c(-c2c(O)[nH]c3cc(Br)ccc23)[nH]c2ccccc12`, the Potency is 5.25 µM (active).

As for `CCNC(=O)C#Cc1ccc2c(C(=Nc3ccc(CN(C)C)cc3)c3ccccc3)c(O)[nH]c2c1`, the Potency was 12.9 µM (active).

For `CCc1ccc(/C=C2/SC(=S)NC2=O)cc1`, the viability is 89.4%.

Consider `CN1CCN(c2cc(C(=O)Nc3ccc4c(c3)-c3c(c(C(N)=O)nn3-c3ccc(F)cc3)CC4)c(Cl)cn2)CC1`, for which the Potency is 8.33 µM (active).

Regarding `COc1ccc(N(C)c2nc(C)nc3ccccc23)cc1`, the Potency was 0.0118 µM (active).

Take `COc1ccc2c(OCc3nnc4ccc(-c5ccccc5)nn34)ccnc2c1`: the viability was 116%.

With `Cc1cc(NC(=O)Nc2ccc(N(C)C)cc2)c2cc(F)cc(F)c2n1`, the viability was 94.3%.

`COc1ncc(-c2ccc3c(Nc4cc(Oc5cc(F)cc(F)c5)cc(C(=O)O)c4)c(S(=O)(=O)NC4CC4)cnc3c2)c(OC)n1`: the viability is 110%.

For `N#Cc1ccc(Oc2ccc3c(c2)COB3O)cc1`, the viability is 109%.

As for `Cc1ccc(S(=O)(=O)N[C@@H](Cc2ccccc2)C(=O)CCl)cc1`, the Potency was 18.6 µM (active).

For `COc1ccc(CCC(=O)Nc2nc3ccc(Cl)cc3s2)cc1OC`, the viability was 120%.

As to `CN1C(=O)c2sccc2N(C)c2nc(Nc3ccc(S(N)(=O)=O)cc3)ncc21`, the Potency is 6.61 µM (active).

With `CCOc1cc(N)c(Cl)cc1C(=O)NCC1CN(Cc2ccc(F)cc2)CCO1` (stereo not given), the viability is 105%.

As to `Clc1ccc2c(N3CCN(CCCN4CCN(c5ccnc6cc(Cl)ccc56)CC4)CC3)ccnc2c1`, the viability was 76.4%.

With `Cn1c(CNc2ccc(C(=N)N)cc2)nc2cc(C(=O)N(CCC(=O)O)c3ccccn3)ccc21`, the viability is 116%.

Regarding `Clc1ccc(C(Cn2ccnc2)OCc2c(Cl)cccc2Cl)c(Cl)c1` (stereo not given), the Potency is 26.3 µM (active).

Take `Cc1nc(N)sc1-c1ccnc(Nc2ccc(N3CCOCC3)cc2)n1`: the Potency was 5.25 µM (active).
